# Screening data: PubChem BioAssay, several laboratories
# An excerpt weighted towards active compounds, which were near 4% of everything screened.
# 697 NFkB inh: inhibitors of PMA/ionomycin-induced NF-kB reporter, 697 cells, primary screen, B-cell NF-kB inhibitor project, cell-based, luminescence, uHTS | 697 B-cell NF-kB luciferase reporter, 16 h | inhibition, % at 4 µM | 330,000 compounds, 0.33% hits | AID 435022, 2010; in the data active means inhibition above about 35%
# Gli-Sufu block: Gli-Sufu pathway antagonists, primary screen, luciferase luminescence, Sufu-KO-LIGHT cells, uHTS | Sufu-KO-LIGHT fibroblasts, Gli luciferase reporter luminescence | inhibition, % at 5 µM | 340,000 compounds, 0.74% hits | AID 588413, 2011;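 active means inhibition above about 55%, limit read from the data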;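 further: 0% = DMSO-treated cells and 100% = wells with medium but no cells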
# Beta apoptosis: inhibitors of cytokine-induced beta cell apoptosis, primary screen, luminescence. 300,000 compounds, 0.8% hits. protection from apoptosis, % (no concentration beside the values). AID 435005, 2010. INS-1E cytokine-induced death, ATP luminescence, 48 h; percent of positive-control rescue, neutral wells zero;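 active means Every replicate reaches about 75%, or at least half do and their mean reaches it too, limit read from the data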;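 further: 0% = cytokine-treated negative control wells and 100% = positive control rescue; higher means more ATP so stronger rescue from cytokine killing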
# Mdm2-MdmX inh: inhibitors of human Mdm2-MdmX association, primary screen, cell-based, luminescence, split luciferase, SaOS-2, uHTS | inhibition, % at 8 µM | 330,000 compounds, 3% hits | SaOS-2 split-luciferase Mdm2/MdmX complementation;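 active means inhibition of at least 50% at 8 µM in the primary screen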
# Target sequence (O15151 whole entry, looked up): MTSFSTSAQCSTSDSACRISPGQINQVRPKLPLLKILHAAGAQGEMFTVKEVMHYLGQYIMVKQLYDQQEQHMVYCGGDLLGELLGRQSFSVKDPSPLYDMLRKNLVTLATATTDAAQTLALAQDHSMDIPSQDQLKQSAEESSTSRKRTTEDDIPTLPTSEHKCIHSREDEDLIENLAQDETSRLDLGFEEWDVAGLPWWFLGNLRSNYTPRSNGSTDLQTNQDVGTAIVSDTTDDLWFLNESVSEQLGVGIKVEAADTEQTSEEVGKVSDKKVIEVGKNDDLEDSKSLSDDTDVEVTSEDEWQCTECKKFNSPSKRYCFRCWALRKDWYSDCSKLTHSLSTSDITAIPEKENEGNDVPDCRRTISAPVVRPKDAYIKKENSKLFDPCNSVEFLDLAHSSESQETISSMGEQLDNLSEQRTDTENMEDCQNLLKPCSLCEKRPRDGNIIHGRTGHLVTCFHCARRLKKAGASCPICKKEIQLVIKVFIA
# Target sequence (Q00987 whole entry, looked up): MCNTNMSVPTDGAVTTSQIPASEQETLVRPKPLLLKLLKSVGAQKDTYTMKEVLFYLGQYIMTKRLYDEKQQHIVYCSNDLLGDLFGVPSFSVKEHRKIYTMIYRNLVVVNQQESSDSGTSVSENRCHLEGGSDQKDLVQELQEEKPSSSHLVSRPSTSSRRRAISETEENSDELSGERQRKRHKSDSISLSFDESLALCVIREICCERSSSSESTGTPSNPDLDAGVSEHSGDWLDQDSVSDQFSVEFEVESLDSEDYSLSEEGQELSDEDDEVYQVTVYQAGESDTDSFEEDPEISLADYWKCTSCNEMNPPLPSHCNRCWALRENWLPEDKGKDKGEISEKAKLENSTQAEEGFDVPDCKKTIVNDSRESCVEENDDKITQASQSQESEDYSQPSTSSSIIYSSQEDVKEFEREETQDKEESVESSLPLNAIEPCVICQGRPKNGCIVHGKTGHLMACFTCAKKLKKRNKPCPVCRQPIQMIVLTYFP
# Jurkat NFkB inh: inhibitors of induced NF-kB luciferase reporter, primary screen, TCR NF-kB activation inhibitor project, cell-based, luminescence, uHTS. AID 435003, 2010. 330,000 compounds, 0.53% hits. inhibition, % at 4 µM. Jurkat, PMA/ionomycin-induced NF-kB luciferase reporter; in the data active means inhibition above about 50%
# Mdm2-MdmX conf: Mdm2-MdmX complex disruptors, retested hits, confirmation, luminescence, single concentration; Mdm2-MdmX binding, luminescent assay; 10,000 compounds, 55% hits; shares compounds with Mdm2-MdmX inh; inhibition, % at 8 µM; in the data active means inhibition above about 40%
# Full FLuc ctr: full-length luciferase signal inhibition, confirmation, counter-screen for Mdm2/MdmX interaction inhibitor project, cell-based, single concentration, SaOS-2; shares compounds with Mdm2-MdmX inh; SaOS-2 full-length luciferase counterscreen, luminescence; inhibition, % at 8 µM; 6,200 compounds, 77% hits;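 active means mean inhibition at 8 µM reaching about 37%, which flags the compound as non-specific, limit read from the data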;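 further: p53-null SaOS-2 cells with luciferase driven by a doxycycline-inducible promoter; compound on cells about two nights before reading with doxycycline added after day one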
# * marks the source's active call; other numbers are inactive results; · = not tested or not shown.
SMILES,697 NFkB inh,Gli-Sufu block,Beta apoptosis,Mdm2-MdmX inh,Jurkat NFkB inh,Mdm2-MdmX conf,Full FLuc ctr
CC1(C)C=Cc2c(c3c(c4c(=O)c(-c5ccc(O)cc5)coc24)OC(C)(C)CC3)O1,-2,-14,5,75*,-6,31,·
CCOC(=O)CSc1cccc2cccnc12,-1,11,16,77*,10,14,·
CNC(=O)N(C1=NCC(C)(C)S1)c1ccc(F)c(Cl)c1,-8,-6,3,55*,15,34,82*
O=C(CCS(=O)(=O)c1ccccc1)N(CCCN1CCOCC1)c1nc2ccccc2s1,-11,-18,·,78*,-28,43*,74*
Nc1ncc(Br)cc1S(=O)(=O)NCCC(=O)NC1CCCCC1,-1,·,-4,10,0,·,·
CCN(CC)S(=O)(=O)c1cc([N+](=O)[O-])ccc1NNC(=O)Nc1ccc(Cl)c(Cl)c1,-13,9,113*,91*,1,93*,52*
CC(C)Oc1ccccc1/C=N/NC(=O)c1ccc(F)cc1,15,6,-11,-27,8,·,·
Cc1c(C)c2ccc(OC(C)C(=O)N3CC[C@@]4(O)CCCC[C@H]4C3)cc2oc1=O (some centres undefined),-9,3,2,21,-7,·,·
O=C(Cc1c(Cl)cccc1Cl)NCCc1ccc(Cl)cc1,1,-3,-6,16,5,·,·
CC(C)Oc1ccc(S(=O)(=O)N2CCOCC2)cc1NC(=O)C(C)Oc1ccc(F)cc1 (centres undefined),2,10,0,12,-12,·,·
COc1ccc(-c2cc(-c3ccc(O)cc3)nc(N)c2C#N)cc1OC,23,1,-3,59*,0,42*,100*
Cc1ccc(S(=O)(=O)c2nnn3c2nc(Nc2cccc(C)c2)c2ccccc23)cc1,15,12,·,54*,22,9,·
Cn1c(NCC(O)c2ccccc2)nc2c1c(=O)n(Cc1ccc(Cl)cc1)c(=O)n2C (centres undefined),4,-17,6,3,-4,·,·
COc1ccc(-c2c(C)nn3c(NC4CCCC4)cc(C)nc23)cc1OC,-32,1,3,15,-9,·,·
COc1cc2c(OC(C)=O)c3c(c(-c4ccc5c(c4)OCO5)c2cc1OC)C(=O)OC3,-58,40,58,86*,7,74*,48*
COc1ccc(-c2cc(C(=O)N3CCN(c4cccc(C)c4C)CC3)c3ccccc3n2)cc1OC,-22,10,0,75*,13,18,·
Cc1cc(NC(=O)C2CCCCC2)n(-c2nc3ccccc3[nH]2)n1,-18,-2,24,57*,10,43*,68*
Cc1ccc(F)cc1NC(=O)c1cnccn1,8,-6,-4,-6,2,·,·
Cc1[nH]n(-c2ccccc2)c(=O)c1/C=N/NC(=O)c1cccc([N+](=O)[O-])c1,-2,5,-2,52*,3,44*,6
COC(=O)CN(c1cccc(C)c1)S(=O)(=O)c1ccccc1,0,-1,8,-24,9,·,·
CN1C(=O)c2ccc(NC(=O)CCS(=O)(=O)c3ccccc3)cc2C1=O,1,15,-1,13,-11,·,·
Clc1ccc(CN2CCc3c([nH]c4ccccc34)C2)cc1Cl,1,0,10,96*,20,39,48*
CCN(CC)c1ccc(/C=N/NC(=O)OC)c(O)c1,-21,-18,-10,-17,-20,·,·
N/C(Cc1ccc([N+](=O)[O-])cc1)=N\OC(=O)c1cccc(Br)c1,5,3,-6,61*,6,7,·
Cc1ccc(Nc2nc(N3CCOCC3)c3ccccc3n2)cc1,-14,1,22,32,-9,·,·
SMILES,697 NFkB inh,Gli-Sufu block,Beta apoptosis,Mdm2-MdmX inh,Jurkat NFkB inh,Mdm2-MdmX conf,Full FLuc ctr
CCn1ncc(CN2CCC(Oc3cc(C(=O)NC4CC4)ccc3OC)CC2)c1C,-11,7,-8,-9,15,·,·
COc1ccc(-c2csc(N(CCCN(C)C)C(=O)c3ccc(C(C)(C)C)cc3)n2)cc1,-22,-3,4,54*,-17,39,·
CCN(CC)C(=O)c1sc(NC(=O)c2ccc3c(c2)OCO3)c(C#N)c1C,8,29,·,-8,5,·,·
Cn1c(=O)c2c(Nc3ccc(F)cc3)cc(=O)n(-c3ccccc3)c2n(C)c1=O,-2,-1,1,-1,13,·,·
C/C(=N\N1CCN(Cc2ccc(Cl)cc2)CC1)c1ccc([N+](=O)[O-])cc1,9,1,4,15,20,·,·
N/C(=N\OC(=O)c1cc([N+](=O)[O-])ccc1Cl)c1ccccn1,-19,7,-6,35,-1,·,·
CC(C)(C)NC(=O)COc1ccc(S(=O)(=O)N2CCCC2)cc1,-13,-6,-4,-7,-8,·,·
O=C(NNC(=S)Nc1ccc(Cl)c(Cl)c1)c1ccccn1,20,-11,78*,79*,-1,84*,48*
COc1cccc(/C=C2/Sc3ccc(C(=O)NCCN4CCCCCC4)cc3NC2=O)c1,-5,7,·,98*,-19,30,·
Cc1cc(/C=C\c2ccc3cc(N(C)C)ccc3[n+]2C)c(C)n1-c1ccccc1,4,94*,·,100*,14,92*,9
O=C(CSc1ccc2ccccc2n1)N/N=C/c1ccccc1O,-10,3,-5,61*,-7,68*,74*
O=C(N/N=C/c1cccs1)C1COc2ccccc2O1 (centres undefined),-62,-6,-6,5,-5,·,·
Cc1cc(C)cc(NC(=S)N2CCC(NC(=O)c3ccco3)CC2)c1,15,15,-2,9,5,·,·
COc1ccc(N/C=C/C(=O)c2sc(-c3ccccc3)nc2C)cc1,-45,3,6,59*,-1,38,98*
[O-][n+]1cccc2c(Br)cc(Br)c(O)c21,0,-3,7,51*,7,25,·
O=C(CN1C(=O)c2ccccc2S1(=O)=O)Nc1ncccn1,4,-5,-6,9,16,·,·
CCN(CC)CCCNC(=O)/C=C/C(=O)O,-10,-5,2,-27,1,·,·
